In PubChem BioAssay (NCI):
About 83,000 compounds went through this panel and 20% of them were active in at least one assay; those are over-represented in the sample as a whole.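 Percent growth is the endpoint: 0 to 100 indicates growth inhibition (40 means 60% inhibition), 0 means no net growth, and negative values indicate cell death.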 The source made the active and inactive calls. How the source made its calls: active means growth percent below 10; inactive means the rest.

Legend:
Assay in all cases: NCI-60 one-dose screen, 48 h (100 = growth as untreated, 0 = no growth, -100 = all killed)
Settings in all cases: 10 µM
RPMI-8226 leukemia = system: RPMI-8226 leukemia
OVCAR-8 ovarian = system: OVCAR-8 ovarian
OVCAR-5 ovarian = system: OVCAR-5 ovarian
OVCAR-4 ovarian = system: OVCAR-4 ovarian
SK-OV-3 ovarian = system: SK-OV-3 ovarian
IGROV1 ovarian = system: IGROV1 ovarian
OVCAR-3 ovarian = system: OVCAR-3 ovarian
HS 578T breast = system: HS 578T breast
NCI/ADR-RES ovarian = system: NCI/ADR-RES ovarian
T-47D breast = system: T-47D breast
BT-549 breast = system: BT-549 breast
MDA-MB-435 melanoma = system: MDA-MB-435 melanoma
SW-620 colon = system: SW-620 colon
MCF7 breast = system: MCF7 breast
HCT-116 colon = system: HCT-116 colon
HCC-2998 colon = system: HCC-2998 colon
KM12 colon = system: KM12 colon
MDA-MB-468 breast = system: MDA-MB-468 breast

Measured: growth

COc1ccc(N2N=C(c3ccc4c(c3)OCCO4)CC2c2cccc(NC(=O)CCCNS(=O)(=O)c3ccc(F)cc3)c2)cc1 (stereo not drawn)
inactive: RPMI-8226 leukemia 41.2% | OVCAR-8 ovarian 87.7% | OVCAR-5 ovarian 89% | OVCAR-4 ovarian 60% | SK-OV-3 ovarian 101% | IGROV1 ovarian 81.5% | OVCAR-3 ovarian 81.3% | HS 578T breast 78.7% | NCI/ADR-RES ovarian 88.5% | T-47D breast 63.3% | BT-549 breast 78.3% | MDA-MB-435 melanoma 69.7% | SW-620 colon 95.2% | MCF7 breast 60.7% | HCT-116 colon 73.3% | HCC-2998 colon 77.1% | MDA-MB-468 breast 60.8%
active: KM12 colon -92.8%

Cc1ccc(S(=O)(=O)c2nc(-c3ccccc3)oc2S(=O)(=O)CC(=O)N2CCCC2)cc1
active: RPMI-8226 leukemia -53.4% | OVCAR-8 ovarian -86.7% | OVCAR-5 ovarian -87.2% | OVCAR-4 ovarian -92.7% | OVCAR-3 ovarian -92.8% | NCI/ADR-RES ovarian -69.5% | T-47D breast -70.4% | BT-549 breast -24.4% | MDA-MB-435 melanoma -99.3% | SW-620 colon -68.1% | MCF7 breast -40.7% | HCT-116 colon 0.73% | HCC-2998 colon -91.1% | MDA-MB-468 breast -91.8%
inactive: SK-OV-3 ovarian 68.4% | IGROV1 ovarian 18.4% | HS 578T breast 20.5% | KM12 colon 40.8%

Cc1ccc(NC(=O)c2ccc(-n3c(=O)[nH]c4ccccc4c3=O)cc2)cc1
inactive: RPMI-8226 leukemia 133% | OVCAR-8 ovarian 52.9% | OVCAR-5 ovarian 106% | OVCAR-4 ovarian 98.8% | SK-OV-3 ovarian 82.5% | IGROV1 ovarian 103% | OVCAR-3 ovarian 90.5% | HS 578T breast 78.3% | NCI/ADR-RES ovarian 80.2% | T-47D breast 80.4% | BT-549 breast 24.4% | MDA-MB-435 melanoma 102% | SW-620 colon 113% | MCF7 breast 87.5% | HCT-116 colon 92.4% | HCC-2998 colon 108% | KM12 colon 96.7% | MDA-MB-468 breast 82.2%

CCCCSc1nc(Nc2ccc(/C(C)=N/NC(N)=S)cc2)c(C#N)c(-c2ccc(F)cc2)n1
inactive: RPMI-8226 leukemia 58.2% | OVCAR-5 ovarian 64.4% | OVCAR-4 ovarian 16.3% | SK-OV-3 ovarian 78.4% | IGROV1 ovarian 49.6% | OVCAR-3 ovarian 35.4% | HS 578T breast 28.8% | NCI/ADR-RES ovarian 37.5% | T-47D breast 46.8% | BT-549 breast 31.5% | MDA-MB-435 melanoma 78.6% | SW-620 colon 67.7% | MCF7 breast 41.3% | HCT-116 colon 36.3% | HCC-2998 colon 66.9% | KM12 colon 60.2%
active: OVCAR-8 ovarian 7.66% | MDA-MB-468 breast -1.25%

CN1CCN(c2ccc(Nc3nc(NCCCNC(=O)c4ccc(Cl)cc4)c4sccc4n3)cc2)CC1
inactive: RPMI-8226 leukemia 48.5% | OVCAR-8 ovarian 67.9% | OVCAR-5 ovarian 90.8% | OVCAR-4 ovarian 70.6% | SK-OV-3 ovarian 103% | IGROV1 ovarian 88.3% | OVCAR-3 ovarian 109% | HS 578T breast 78.8% | NCI/ADR-RES ovarian 91.6% | T-47D breast 41.9% | BT-549 breast 80.1% | MDA-MB-435 melanoma 86.2% | SW-620 colon 93% | MCF7 breast 49.1% | HCT-116 colon 15.1% | HCC-2998 colon 91.3% | KM12 colon 68.7% | MDA-MB-468 breast 68.3%

Cc1cc2c(c(O)c1Br)-c1ncoc1C(=O)[C@]1(C)CC[C@H](C(C)C)[C@H]21
inactive: OVCAR-8 ovarian 32.6% | OVCAR-5 ovarian 73.2% | OVCAR-4 ovarian 52.4% | SK-OV-3 ovarian 57% | IGROV1 ovarian 52.2% | OVCAR-3 ovarian 18.2% | HS 578T breast 54.7% | NCI/ADR-RES ovarian 27.8% | T-47D breast 20.6% | SW-620 colon 22.8% | MCF7 breast 10.1% | HCT-116 colon 31.1% | HCC-2998 colon 38.2% | KM12 colon 20% | MDA-MB-468 breast 20.3%
active: RPMI-8226 leukemia 4.28% | BT-549 breast -24.6% | MDA-MB-435 melanoma 5.72%

COc1ccc(-c2nc(-c3ccccc3)c(-c3ccccc3)n2-c2ccc(S(=O)(=O)Nc3ncccn3)cc2)cc1OC
inactive: RPMI-8226 leukemia 60.3% | OVCAR-8 ovarian 90.2% | OVCAR-5 ovarian 82.8% | OVCAR-4 ovarian 87% | SK-OV-3 ovarian 95% | IGROV1 ovarian 85.5% | OVCAR-3 ovarian 90.1% | HS 578T breast 50.9% | NCI/ADR-RES ovarian 96.7% | T-47D breast 43.1% | BT-549 breast 68.3% | MDA-MB-435 melanoma 95.1% | SW-620 colon 98.1% | MCF7 breast 71.2% | HCT-116 colon 67.4% | HCC-2998 colon 82.8% | KM12 colon 78.3% | MDA-MB-468 breast 67.8%

COc1ccc(N(C)c2cc(C#N)nc3ccccc23)cc1/C=C/C(=O)NO
active: RPMI-8226 leukemia 5.81% | OVCAR-8 ovarian -37.9% | OVCAR-5 ovarian -46.2% | OVCAR-4 ovarian 7.41% | SK-OV-3 ovarian -22.7% | IGROV1 ovarian -57.4% | OVCAR-3 ovarian -43.4% | HS 578T breast -18.2% | NCI/ADR-RES ovarian -41.9% | T-47D breast -10.8% | BT-549 breast -49.4% | MDA-MB-435 melanoma -70.5% | SW-620 colon -37.5% | MCF7 breast -20.8% | HCT-116 colon -9.52% | HCC-2998 colon -94.8% | KM12 colon -37.1% | MDA-MB-468 breast -86.1%

C=C1CCC2C3(C)COC(c4cc(F)cc(F)c4)OC3CCC2(C)C1C/C=C1/C(=O)OCC1O (stereo not drawn)
inactive: RPMI-8226 leukemia 14.1% | SK-OV-3 ovarian 25%
active: OVCAR-8 ovarian -83.1% | OVCAR-5 ovarian -21.3% | OVCAR-4 ovarian -11% | IGROV1 ovarian -49.8% | OVCAR-3 ovarian -76.9% | HS 578T breast -24.1% | NCI/ADR-RES ovarian -11.1% | T-47D breast -50.1% | BT-549 breast -81.1% | MDA-MB-435 melanoma -64.2% | SW-620 colon -61.9% | MCF7 breast -45.8% | HCT-116 colon -69.2% | HCC-2998 colon -79.9% | KM12 colon -77.9% | MDA-MB-468 breast -58.2%

CC1=C2C(=C[C@@](C)(CO)[C@@H]2O)/C(=N\N)[C@](C)(O)C12CC2
inactive: RPMI-8226 leukemia 56.2% | HCT-116 colon 19.1%
active: OVCAR-8 ovarian 1.18% | OVCAR-5 ovarian -42.8% | OVCAR-4 ovarian -21.7% | SK-OV-3 ovarian -24.7% | IGROV1 ovarian -11.3% | OVCAR-3 ovarian -24.4% | HS 578T breast -12.5% | NCI/ADR-RES ovarian -43.2% | T-47D breast -11.8% | BT-549 breast -71.7% | MDA-MB-435 melanoma -63.8% | SW-620 colon -9.56% | MCF7 breast -6.87% | HCC-2998 colon -76.6% | KM12 colon 7.94% | MDA-MB-468 breast -90.8%

Cc1ccc(/C=C(\C#N)n2nnc3c(F)cccc32)cc1
active: RPMI-8226 leukemia 6.26% | OVCAR-8 ovarian -70.7% | OVCAR-5 ovarian -7.34% | IGROV1 ovarian 8.21% | OVCAR-3 ovarian 0.864% | BT-549 breast -13.4% | MDA-MB-435 melanoma 8.1% | MCF7 breast 8.62% | HCC-2998 colon -20.1% | KM12 colon -1.08%
inactive: OVCAR-4 ovarian 51.2% | SK-OV-3 ovarian 29.5% | HS 578T breast 29.2% | NCI/ADR-RES ovarian 12.9% | T-47D breast 24.5% | SW-620 colon 14% | HCT-116 colon 27% | MDA-MB-468 breast 37.8%
